“And” between values parts separate entries of the source, which are not always exact repeats. Equal entries are not always repeated. Records with an inconclusive call do not appear. Entries that show only a call come without a potency. The source holds several records for some structures; these can differ, active in one and inactive in another. The source made the active and inactive calls. Unless noted, calls come from the whole dose curve; as a rule, active = well fitted curve in the direction sought with a large enough effect in the repeat runs; inconclusive = weak or mixed curves; inactive = no such curve, though single readings can be large; an effect the other way counts as inactive or inconclusive.
Assays:
[1] = qHTS assay for small molecules that induce genotoxicity in human embryonic kidney cells expressing luciferase-tagged ATAD5 (AID 651632); note: nearly all actives have a fitted effect of over 15% in size; note: potency is the fitted concentration of half-maximal effect
Summary of the method: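 Quantitative HTS in HEK293T expressing luciferase-tagged ATAD5, whose levels rise upon DNA damage. Exposure ran 16 hr at 37C and 5% CO2, with luminescence read 30 min after Amplite addition at room temperature.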

[2] = qHTS assay for small molecule agonists of the p53 signaling pathway - cell viability (AID 651633; calls by dose curve;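 note: p53RE-bla HCT reporter cells with a stable beta-lactamase p53 reporter; series mostly up to about 83 µM; nearly all actives have a fitted effect of over 30% in size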)
Summary of the method: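 Viability counter-read: CellTiter-Glo luminescence (30 min, room temperature) in the same p53RE-bla plates. These plates had been exposed to compounds for 16 h at 37 C.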

[3] = qHTS assay for small molecules that induce genotoxicity in human embryonic kidney cells expressing luciferase-tagged ATAD5 - cell viability (AID 651634; calls by dose curve; note: nearly all actives have a fitted effect of over 25% in size; note: potency is the fitted concentration of half-maximal effect)
Summary of the method: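 After 15.5 hr incubation with compound at 37C, 5% CO2, HEK293T ATAD5-luciferase cells received CellTiter-Fluor reagent; fluorescence intensity was quantified following 30 min at 37C.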

[4] = qHTS assay for small molecule disruptors of the mitochondrial membrane potential - cell viability (AID 720634; calls by dose curve; note: nearly all actives have a fitted effect of over 20% in size; note: potency is the fitted concentration of half-maximal effect)
Summary of the method: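 ATP-based luminescent viability readout (CellTiter-Glo, 30 min, room temperature) in HepG2 cells multiplexed with the m-MPI membrane potential dye; compound exposure lasted 1 hr at 37 C.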

[5] = qHTS assay to test for compound auto fluorescence at 590 nm (red) in HepG2 cells (AID 720674)
Summary of the method: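 1 hr compound incubation on HepG2 cells, 37 C, 5% CO2; plate read ex 540 nm / em 590 nm; intensities reported as Rose Bengal sodium equivalents.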

[6] = qHTS assay to test for compound auto fluorescence at 535 nm (green) in HepG2 cells (AID 720675)
[7] = qHTS assay to test for compound auto fluorescence at 460 nm (blue) in HEK293 cells (AID 720678)
Summary of the method: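 Auto fluorescence in the blue band was quantified as triamterene equivalency. HEK293 cells were seeded at 2,000/well, dosed after a 4-5 hr attachment, and kept overnight at 37C before the 405/460 nm reading.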

[8] = qHTS assay to test for compound auto fluorescence at 590 nm (red) in HEK293 cells (AID 720679)
Summary of the method: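 Autofluorescence equivalency to Rose Bengal sodium, 540/590nm, in HEK293 cells exposed overnight to 23 nL compound per well.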

[9] = qHTS assay for small molecule disruptors of the mitochondrial membrane potential (AID 720635); note: potency is the fitted concentration of half-maximal effect
Summary of the method: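 Mitochondrial membrane potential tracked with Mito-MPS dye, red aggregates (ex 540/em 590 nm) against green monomers (ex 490/em 535 nm). Compound treatment 1 hr at 37C, dye 30 min in HepG2.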

Structure (SMILES)	Potency [1]	Potency [2]	Potency [3]	Potency [4]	outcome [5]	outcome [6]	outcome [7]	outcome [8]	Potency [9]
Cc1ccccc1CCl	inactive	inactive	inactive	inactive	inactive	inactive	inactive	inactive	
CC(C)(OO)c1ccccc1	inactive	inactive	inactive	inactive	inactive	inactive	inactive	inactive	inactive
CN1C(=O)C(O)N=C(c2ccccc2)c2cc(Cl)ccc21 (configuration not stated)	inactive	inactive	inactive	inactive	inactive	inactive	inactive	inactive	
NC(=O)C(Cl)(Cl)Cl	inactive	inactive	inactive	inactive	inactive	inactive	inactive	inactive	inactive
O=S(=O)(Cl)c1ccccc1	inactive	inactive	inactive	inactive	inactive	inactive	inactive	inactive	inactive
O=[N+]([O-])c1ccc(F)c([N+](=O)[O-])c1	inactive	inactive	10.6 µM (active) and 27.6 µM (active)		inactive	inactive	inactive	inactive	
O=C(C(Cl)(Cl)Cl)C(Cl)(Cl)Cl	inactive	inactive	inactive	inactive	inactive	inactive		inactive	inactive
NCC(CC(=O)O)c1ccc(Cl)cc1 (configuration not stated)	inactive	inactive	inactive	inactive	inactive	inactive	inactive	inactive	inactive
O=S(=O)(O)C(F)(F)C(F)(F)C(F)(F)C(F)(F)F	inactive	inactive	inactive	inactive	inactive	inactive	inactive	inactive	
CC(=O)[C@H]1CC[C@H]2[C@@H]3CC[C@H]4C[C@](C)(O)CC[C@]4(C)[C@H]3CC[C@]12C	inactive	inactive	inactive	inactive	inactive	inactive	inactive	inactive	inactive
CCOP(=S)(OCC)SCSCC	inactive	inactive	inactive	inactive	inactive	inactive	inactive	inactive	
C=CC(=O)OCCCCO	inactive	inactive	inactive	inactive	inactive	inactive	inactive	inactive	inactive
ClP(Cl)(Cl)(Cl)Cl	inactive	inactive	inactive	inactive	inactive	inactive	inactive	inactive	
CCOP(O)OCC	inactive	inactive	inactive	inactive	inactive	inactive	inactive	inactive	
O=C(CBr)c1ccccc1	inactive	inactive	inactive	inactive	inactive	inactive	inactive	inactive	inactive
CCCC(Cn1cncn1)c1ccc(Cl)cc1Cl (configuration not stated)	inactive	inactive	inactive		inactive	inactive	inactive	inactive	
O=C(OC1CCCCC1)c1ccccc1C(=O)OC1CCCCC1	inactive	inactive	inactive		inactive	inactive	inactive	inactive	28.8 µM (active)
CCn1cc[n+](C)c1	inactive	inactive		inactive	inactive	inactive	inactive	inactive	inactive
CCCCCCCCCCOC(=O)c1ccccc1C(=O)OCCCCCCCCCC	inactive		inactive	inactive	inactive	inactive	inactive	inactive	inactive
O=C1CN=C(c2ccccc2)c2cc(Cl)ccc2N1CC1CC1	inactive		inactive	inactive	inactive	inactive	inactive	inactive	51 µM (active)

Structure (SMILES)	Potency [1]	Potency [2]	Potency [3]	Potency [4]	outcome [5]	outcome [6]	outcome [7]	outcome [8]	Potency [9]
O=[N+]([O-])c1cc(C(F)(F)F)cc([N+](=O)[O-])c1Cl	inactive	inactive			inactive	inactive	inactive	inactive	
CS/C(C)=N/OC(=O)N(C)SN(C)C(=O)O/N=C(\C)SC	inactive	inactive		inactive	inactive	inactive	inactive	inactive	inactive
O=C(Nc1ccccc1)Nc1cnns1	inactive	inactive		inactive	inactive	inactive	inactive	inactive	3.06 µM (active)
Nc1ccc([N+](=O)[O-])cc1[N+](=O)[O-]	inactive	inactive		inactive	inactive	inactive		inactive	29.9 µM (active)
CCCC(=O)Cl	inactive	inactive		inactive	inactive	inactive	inactive	inactive	inactive
O=[N+]([O-])C(Br)(CO)CO	inactive		inactive	inactive	inactive	inactive	inactive	inactive	inactive
O=C1NCN(c2ccccc2)C12CCN(CCCOc1ccc(F)cc1)CC2	inactive		inactive	inactive	inactive	inactive	inactive	inactive	3.35 µM (active)
O=C(O)CC(Cl)C(=O)O (configuration not stated)	inactive	inactive	inactive		inactive	inactive	inactive	inactive	
CC1C(=O)C[C@]2(C(C)C)C[C@H]12 (some centres not stated)	inactive	inactive		inactive	inactive	inactive	inactive	inactive	inactive
Clc1cccc(SC2CCNCC2)n1	inactive		inactive	inactive	inactive	inactive	inactive	inactive	inactive
Clc1cccc2ccccc12	inactive		inactive	inactive	inactive	inactive	inactive	inactive	inactive
C(=NC1CCCCC1)=NC1CCCCC1	inactive		30.8 µM (active) and 43.3 µM (active)	5.48 µM (active)	inactive	inactive	inactive	inactive	138 nM (active) and 217 nM (active)
COP(=S)(Oc1cc(Cl)c(Br)cc1Cl)c1ccccc1 (configuration not stated)	inactive		inactive	48.6 µM (active)	inactive	inactive	inactive	inactive	48.6 µM (active)
O=C(CCl)c1ccc(Cl)cc1Cl	18.8 µM (active) and 43.3 µM (active)		inactive	inactive	inactive	inactive		inactive	inactive and 17.1 µM (active)
O=Cc1ccc2c(c1)OCO2	inactive	inactive		inactive	inactive	inactive		inactive	inactive
CN(N=O)c1ccc([N+](=O)[O-])cc1	inactive		inactive	inactive	inactive	inactive	inactive	inactive	inactive
CCCN(CCC)c1c([N+](=O)[O-])cc(S(C)(=O)=O)cc1[N+](=O)[O-]	inactive	inactive	inactive		inactive	inactive		inactive	
CCOP(=S)(OCC)Oc1cc(Cl)c(Br)cc1Cl	inactive	inactive	inactive		inactive	inactive		inactive	
CC(=O)NC1CCSC1=O (configuration not stated)	inactive		inactive	inactive	inactive	inactive	inactive	inactive	inactive

From PubChem BioAssay (Tox21)
